From paper PMC3218832

How the values were obtained:
Assay in all cases: protein binding microarray; high values mean tight binding
Details in all cases: dsDNA, one strand shown
[1] = target: RELARELA (p65 homodimer) (Homo sapiens, UniProt Q04206 1-307)
[2] = target: p50p50 homodimer (Homo sapiens, UniProt P19838 7-356)
[3] = target: T1, p52p52 homodimer (Homo sapiens, UniProt Q00653 4-332)
T1 sequence: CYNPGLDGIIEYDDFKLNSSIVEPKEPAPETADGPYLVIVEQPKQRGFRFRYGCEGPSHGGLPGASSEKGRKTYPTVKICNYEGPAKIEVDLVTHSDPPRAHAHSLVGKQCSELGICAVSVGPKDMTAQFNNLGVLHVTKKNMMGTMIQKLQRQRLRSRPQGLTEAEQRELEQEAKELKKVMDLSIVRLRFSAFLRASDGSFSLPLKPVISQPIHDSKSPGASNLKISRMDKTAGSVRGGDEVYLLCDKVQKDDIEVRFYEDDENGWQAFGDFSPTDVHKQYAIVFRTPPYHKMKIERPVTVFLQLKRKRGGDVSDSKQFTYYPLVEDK

[4] = target: RELA (p65) subunit of heterodimer;p50 subunit (Homo sapiens;Homo sapiens, UniProt Q04206;P19838 1-307;7-356)
Chain of RELA (p65) subunit of heterodimer;p50 subunit (Q04206 1-307, chain 1 of 2): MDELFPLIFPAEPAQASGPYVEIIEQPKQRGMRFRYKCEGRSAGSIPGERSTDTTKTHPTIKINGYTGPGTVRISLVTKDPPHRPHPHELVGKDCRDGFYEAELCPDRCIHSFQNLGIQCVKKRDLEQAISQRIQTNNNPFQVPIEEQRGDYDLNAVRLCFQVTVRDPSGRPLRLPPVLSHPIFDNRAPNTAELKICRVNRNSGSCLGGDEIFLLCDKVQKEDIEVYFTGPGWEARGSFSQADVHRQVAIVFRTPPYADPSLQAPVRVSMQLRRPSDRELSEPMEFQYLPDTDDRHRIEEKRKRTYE
Chain of RELA (p65) subunit of heterodimer;p50 subunit (P19838 7-356, chain 2 of 2): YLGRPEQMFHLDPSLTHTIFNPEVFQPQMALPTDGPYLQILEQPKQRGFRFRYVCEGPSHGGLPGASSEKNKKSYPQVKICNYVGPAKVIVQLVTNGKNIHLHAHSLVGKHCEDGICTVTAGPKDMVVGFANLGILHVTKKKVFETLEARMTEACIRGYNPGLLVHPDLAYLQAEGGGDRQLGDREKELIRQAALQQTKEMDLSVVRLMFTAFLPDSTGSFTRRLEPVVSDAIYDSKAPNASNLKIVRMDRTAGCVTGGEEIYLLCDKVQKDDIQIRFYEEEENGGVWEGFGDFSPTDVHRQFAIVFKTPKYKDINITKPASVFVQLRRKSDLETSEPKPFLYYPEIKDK

[5] = target: RELA (p65) subunit of heterodimer;p52 subunit (Homo sapiens;Homo sapiens, UniProt Q04206;Q00653 1-307;4-332)
[6] = target: RELB subunit;p50 subunit (Homo sapiens;Homo sapiens, UniProt Q01201;P19838 120-401;7-356)
[7] = target: T2, RELB subunit;p52 subunit (Homo sapiens;Homo sapiens, UniProt Q01201;Q00653 120-401;4-332)
T2 sequence 1: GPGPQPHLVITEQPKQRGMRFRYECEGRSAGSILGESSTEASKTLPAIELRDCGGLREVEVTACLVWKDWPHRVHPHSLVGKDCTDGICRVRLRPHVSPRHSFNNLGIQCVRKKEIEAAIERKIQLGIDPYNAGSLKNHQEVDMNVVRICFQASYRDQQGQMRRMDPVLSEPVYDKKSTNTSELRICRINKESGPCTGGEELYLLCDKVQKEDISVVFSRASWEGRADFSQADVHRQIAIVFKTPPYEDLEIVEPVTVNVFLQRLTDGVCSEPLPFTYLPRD
T2 sequence 2: T1 sequence

[8] = target: C-Rel subunit;p50 subunit (Homo sapiens;Homo sapiens, UniProt Q04864;P19838 1-285;7-356)
[9] = target: T3, C-Rel subunit;p52 subunit (Homo sapiens;Homo sapiens, UniProt Q04864;Q00653 1-285;4-332)
T3 sequence 1: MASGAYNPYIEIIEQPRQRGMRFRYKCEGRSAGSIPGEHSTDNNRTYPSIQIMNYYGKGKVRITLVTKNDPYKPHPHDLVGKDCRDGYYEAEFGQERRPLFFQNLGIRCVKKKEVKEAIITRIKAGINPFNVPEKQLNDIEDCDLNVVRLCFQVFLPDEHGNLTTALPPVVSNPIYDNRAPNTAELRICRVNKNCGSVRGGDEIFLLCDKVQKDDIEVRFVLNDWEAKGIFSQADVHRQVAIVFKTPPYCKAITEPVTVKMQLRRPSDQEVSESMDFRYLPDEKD
T3 sequence 2: T1 sequence

Chain of RELARELA (p65 homodimer) (Q04206 1-307): as the sequence (Q04206 1-307, chain 1 of 2) above
Chain of p50p50 homodimer (P19838 7-356): as the sequence (P19838 7-356, chain 2 of 2) above

Sequence	binding signal [1] [z-score]	binding signal [2] [z-score]	binding signal [3] [z-score]	binding signal [4] [z-score]	binding signal [5] [z-score]	binding signal [6] [z-score]	binding signal [7] [z-score]	binding signal [8] [z-score]	binding signal [9] [z-score]
GGGTTGGTCCT	-0.152	-1.58	-0.471	-0.621	-0.757	-0.889	-0.766	-1.12	-0.527
GAAGATTTCCT	0.421	-0.715	-0.513	-0.241	-0.568	-0.764	-0.77	-0.169	-0.383
GGAATGCCCCC	2.8	1.02	1.8	2.08	2.18	1.13	1.75	1.61	2.48
CAATACTTCCT	-0.118	-1.09	-0.562	-0.687	-0.787	-1.04	-0.781	-0.77	-0.829
AAGATCTCCCT	0.0704	1.15	0.499	0.913	0.528	1.16	1.02	0.475	0.202
CAGAGCTCCCC	-0.432	-0.0564	-0.163	0.0392	-0.211	0.161	-0.0377	0.0629	-0.215
CAATAGCCCCT	-0.581	1.17	0.673	0.506	0.808	0.574	0.89	0.189	0.555
GGGGGAACCCC	2.66	1.15	3.25	2.25	3.23	2.62	2.86	2.58	3.54
AGAGACACCCC	-0.871	-0.237	-0.229	-0.459	-0.359	-0.257	0.00668	-0.227	-0.484
GAGTGTGCCCT	-0.0374	-1.69	-0.704	-0.552	-0.825	-0.946	-0.867	-0.869	-0.582
GAAAAAACCCC	2.27	1.19	2.74	1.93	2.2	2.14	2.12	1.45	2.18
GAAAACGTCCT	-0.176	-1.26	-0.536	-0.838	-0.654	-0.872	-0.687	-0.823	-0.648
CGATACACCCT	-0.54	-0.733	-0.36	-0.642	-0.613	-0.424	-0.507	-0.73	-0.561
CGGATCTTCCT	0.45	-1.67	-0.691	-0.69	-0.836	-1.21	-0.889	-0.859	-0.666
AGATTGACCCT	-0.149	-0.594	-0.42	-0.583	-0.704	-0.635	-0.605	-0.895	-0.787
AAGTAGTCCCC	0.275	1.21	1	1.09	1.01	1.36	1.04	1.07	0.58
CGGAGGTTCCC	1.2	-0.355	-0.258	0.387	-0.0508	-0.291	-0.115	0.126	-0.0163
AAATAATTCCT	0.497	-0.505	-0.44	-0.41	-0.399	-0.654	-0.671	0.179	-0.124
GGAGATTCCCC	2.94	1.13	2.51	2.35	2.22	2.06	2.22	1.88	2.2
CAGTAGGTCCC	0.28	-0.303	-0.0746	-0.34	-0.347	0.0687	-0.117	-0.43	-0.438

Sequence	binding signal [1] [z-score]	binding signal [2] [z-score]	binding signal [3] [z-score]	binding signal [4] [z-score]	binding signal [5] [z-score]	binding signal [6] [z-score]	binding signal [7] [z-score]	binding signal [8] [z-score]	binding signal [9] [z-score]
CAAAAACCCCT	1.05	1.47	2.66	1.84	2.09	2.09	2.18	1.37	2.28
GAGGGCCTCCT	-0.673	-1.05	-0.564	-0.901	-0.776	-0.873	-0.69	-1.21	-0.843
GGGATTCTCCC	2.28	0.737	2.84	1.59	2.15	2.01	1.67	1.41	2
GAGTAAGCCCC	-0.458	0.604	0.178	0.392	0.155	0.171	0.116	0.263	0.236
CGGAGAGTCCT	1	-1.2	-0.591	-0.159	-0.629	-0.808	-0.743	-0.482	-0.448
GAAGTTATCCC	-0.0836	-0.295	-0.152	-0.31	-0.235	-0.113	-0.152	-0.126	-0.251
AGGAGGATCCT	-0.49	-1.69	-0.694	-0.999	-1.04	-0.926	-0.821	-1.4	-0.915
CGAGTGGTCCC	-0.301	-0.0725	-0.0457	-0.513	-0.369	0.0154	-0.138	-0.515	-0.428
GAGAGTTCCCC	1.61	1.06	1.71	1.77	1.55	1.7	1.62	1.21	1.67
CAGTAAATCCT	-0.441	-1.23	-0.605	-0.903	-0.822	-0.822	-0.598	-1.01	-0.81
GGAAGGGCCCC	-0.533	-0.314	-0.0891	0.16	0.159	-0.313	-0.107	-0.00222	0.327
GAAGGCCCCCC	-1.44	0.635	0.244	0.456	0.62	0.366	0.671	0.408	0.0615
GAAGGGACCCC	-0.812	0.244	0.629	-0.173	0.512	0.268	0.639	-0.159	0.296
AGATACATCCC	-0.0343	-0.79	-0.47	-0.557	-0.673	-0.73	-0.746	-0.981	-0.677
AGGATAGCCCT	-0.44	-1.05	-0.582	-0.78	-0.902	-0.841	-0.772	-0.982	-0.688
GAATAAGTCCC	0.563	1.13	0.974	1.43	0.993	1.38	1.13	1.03	0.676
CAGAAGTCCCT	0.471	1.51	1.62	1.88	1.35	2.02	1.86	1.39	0.987
CAATGTCTCCC	-0.338	-0.647	-0.276	-0.405	-0.499	-0.294	-0.275	-0.53	-0.561
AAGATTTCCCC	2.26	1.48	2.39	2.11	2	2.3	2.17	1.73	2.03
GAGTGCGCCCC	-0.402	-0.17	-0.0852	-0.178	0.0378	-0.305	-0.0411	-0.0592	-0.0203

Sequence	binding signal [1] [z-score]	binding signal [2] [z-score]	binding signal [3] [z-score]	binding signal [4] [z-score]	binding signal [5] [z-score]	binding signal [6] [z-score]	binding signal [7] [z-score]	binding signal [8] [z-score]	binding signal [9] [z-score]
AAGAGCATCCT	-0.702	-1.75	-0.753	-1.09	-1.17	-1.16	-0.978	-1.52	-1.15
GAGGGTTCCCT	-0.44	-0.133	-0.121	-0.238	-0.0267	-0.011	0.0453	-0.173	-0.0776
AGGATGTTCCC	0.975	-0.225	-0.143	0.237	0.0834	-0.426	-0.342	0.00777	-0.0123
AAGTATTCCCT	0.729	0.846	0.794	0.606	0.612	0.683	0.852	0.812	0.523
CAGATCCCCCT	-0.0668	1.6	1.41	2.39	1.76	2.45	2.37	1.85	1.37
GAGGAGCCCCC	-0.939	1.04	0.368	0.44	0.25	0.656	0.61	0.625	0.222
GGGTATATCCC	1.19	0.245	2.43	0.931	1.62	0.847	0.92	0.341	1.12
GGATTCATCCT	-0.727	-2.29	-0.817	-1.18	-0.991	-1.18	-0.967	-1.49	-0.792
CAGAGCATCCC	-0.631	-1.46	-0.586	-0.856	-1.02	-1.02	-0.893	-1.22	-1
CAAGAGTCCCC	0.465	1.31	1.01	1.4	1.06	1.44	1.28	0.916	0.77
CGAGTTATCCT	-0.476	-1.24	-0.637	-1.02	-0.873	-1.13	-0.889	-1.27	-0.871
AAGTTAGTCCT	-0.0878	-1.56	-0.552	-1.02	-0.842	-1.03	-0.752	-1	-0.837
AAATGACCCCT	-0.474	0.593	0.182	0.135	0.303	0.241	0.325	-0.224	0.165
CGAAGTTCCCT	0.618	0.819	0.347	0.834	0.752	0.603	0.672	0.425	0.379
GAAGTACCCCC	0.109	1.25	0.815	1.31	1.14	1.27	1.33	0.887	0.946
AAGAGAGTCCT	0.889	-0.892	-0.435	-0.32	-0.676	-0.818	-0.673	-0.59	-0.442
AAGTGTGTCCT	-0.0699	-1.1	-0.57	-0.888	-0.62	-0.808	-0.709	-0.908	-0.763
GAAGAAGCCCT	-0.988	-1.65	-0.651	-0.934	-0.868	-1.04	-0.801	-1.08	-0.998
GAAAATCTCCC	1.06	0.914	0.592	0.875	0.8	1.08	0.63	0.573	0.538
AAAGTCGTCCT	-0.192	-1.25	-0.599	-1.25	-0.839	-0.89	-0.666	-1.18	-0.704
